Measured values from PubChem BioAssay AID652053 (Broad Institute, 2013).
About 930 (72%) of roughly 1,300 compounds were called active.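 How the source made its calls: active means fitted curve reaches 40% activation signal increase at or below the top valid tested concentration in every replicate test; inconclusive means replicate tests disagree in their calls; inactive means all replicate tests inactive, including effects opposite the expected signal rise.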 The set was probably picked from earlier hits. The list is a sample of the results. Potency and affinity values are given separately.

Test: miR-122 inhibitors in Huh7 reporter cells, dose response, cell-based, Huh7 psiCHECK-miR122, Renilla luciferase, cherry-pick (AID 652053)
Conditions: 48 h; series mostly up to 35 µM; activation (miR-122 inhibition): at the top concentration

Activation (miR-122 inhibition), inactive:
Cc1ccc2cc(-c3noc(C(C)(C)C)n3)c(=O)[nH]c2c1 -11.5%
CC(=O)c1cccc(NC(=O)NCc2cccs2)c1 31%
O=c1c[n+]([O-])c2ccccc2n1OCc1c(F)cccc1F 0.654%
COc1ccc(OCCCC(=O)NCCc2ccccc2)cc1 -2.51%
COc1ccc(-c2nc(SCc3ccccc3)n(S(C)(=O)=O)n2)cc1 -9.07%
COc1ccc(S(=O)(=O)N2N=C(C)Oc3ccccc3C2=O)cc1 15.6%
COc1ccc(NC(=O)CCN2C(=O)c3ccccc3C2=O)cc1 14.3%
CC(=O)Nc1nonc1-n1nnc(C(=O)NCc2ccccc2)c1C -10.2%
O=C(CN(Cc1cccs1)S(=O)(=O)c1ccc(S(=O)(=O)NC2CCCCC2)cc1)Nc1ccccc1 -3.3%
C=CCN=C1NN=C(c2ccc3c(c2)OCCO3)CS1 19.4%
CC(=O)N1N=C(c2ccccc2)CC1c1cccs1 (stereo unspecified) 1.31%
CCC(=O)N1[C@H](CN(C)C(C)=O)[C@@H](c2ccc(C3=CCCC3)cc2)[C@@H]1CO 3.62%
C[C@@H]1CN([C@H](C)CO)C(=O)c2cc(NC(=O)Nc3cccc4ccccc34)ccc2O[C@@H]1CN(C)C(=O)Nc1ccccc1 -12.2%
CCNc1nc(N)nc(Oc2ccc(OCCOc3ccccc3)nn2)n1 -13.6%
CCOc1ccccc1NS(=O)(=O)N(C)C -3.18%
C[C@H]1CN([C@@H](C)CO)C(=O)c2cccc(NC(=O)Nc3ccccc3)c2O[C@H]1CN(C)Cc1ccc(C(=O)Nc2ccccc2N)cc1 40%
C[C@@H]1CN([C@H](C)CO)C(=O)c2cccc(NC(=O)Nc3ccccc3)c2O[C@H]1CN(C)Cc1ccc(C(=O)Nc2ccccc2N)cc1 50%
C[C@@H]1CN([C@@H](C)CO)C(=O)c2cccc(NC(=O)Nc3ccccc3)c2O[C@H]1CN(C)Cc1ccc(C(=O)Nc2ccccc2N)cc1 11.5%
C[C@H](CO)N1C[C@H](C)[C@@H](CN(C)C(=O)NC2CCCCC2)Oc2ccc(NC(=O)Nc3cccc4ccccc34)cc2CC1=O 1.35%
CC/C(=N\NC(=O)c1ccc2c(c1)OCO2)C12CC3CC(CC(C3)C1)C2 1.6%
O=C(C(c1ccccc1)c1ccccc1)N1CCOCC1 -2.67%
COc1ccc(C(=O)Oc2ccc(C(=S)N3CCOCC3)cc2)cc1 -8.09%
COc1ccc(C(=O)Nc2nc3c(s2)CCCC3)cc1S(=O)(=O)N1CCCc2ccccc21 4.39%
C[C@H]1CN([C@@H](C)CO)C(=O)c2cc(C#CC(C)(C)O)cnc2O[C@H]1CN(C)Cc1cncnc1 -18.5% [at 30 µM]
CCCC#Cc1cnc2c(c1)C(=O)N([C@H](C)CO)C[C@H](C)[C@H](CN(C)C(=O)c1ccccc1)O2 21.1%
COCC(=O)N(C)C[C@@H]1Oc2ncc(C#Cc3cccnc3)cc2C(=O)N([C@H](C)CO)C[C@H]1C 0.781%
